Values joined by “and” are separate entries in the source; they are usually repeats but may differ in a detail not shown here. Identical values can stand only once. The campaign covered roughly 5,500 compounds. About 2,000 (36%) were called active. Roughly 18% stayed inconclusive and do not appear here. No stated cut-off is given here; in the data, active means normalized growth mostly below about 0.91 (no sharp cut-off); inconclusive means no clear call, values can overlap the other calls; inactive means mostly above about 0.92. The list shows a part of the results.
Experiment: chemical genetic growth profiling, strain panel (AID 1159580);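 further: tested at 20 µM; growth read once vehicle control cultures reached saturation at 30 °C; 1 = growth at the plate median or of vehicle wells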
Details: S. cerevisiae deletion strains, growth OD

Measured: normalized growth

CC(C)=CCOc1c2occc2cc2ccc(=O)oc12
inactive: locus YAL021C, strain ccr4, stronger effect = lower value 0.963 | locus YBR231C, strain swc5, stronger effect = lower value 0.922 | locus YCR088W, strain abp1, stronger effect = lower value 0.928 | locus YDL005C, strain med2, stronger effect = lower value 0.947 | locus YDL040C, strain nat1, stronger effect = lower value 0.934 | locus YDR069C, strain doa4, stronger effect = lower value 0.923 | locus YDR159W, strain sac3, stronger effect = lower value 0.944 | locus YDR195W, strain ref2 1.07 | locus YDR297W, strain sur2, stronger effect = lower value 0.926 | locus YDR335W, strain msn5, stronger effect = lower value 0.942 | locus YEL003W, strain gim4, stronger effect = lower value 0.929 | locus YEL037C, strain rad23, stronger effect = lower value 0.937 | locus YEL061C, strain CIN8 (second series), stronger effect = lower value 0.929 | locus YER015W, strain faa2, stronger effect = lower value 0.935 | locus YER016W, strain bim1, stronger effect = lower value 0.927 | locus YER111C, strain swi4, stronger effect = lower value 0.929 | locus YFR010W, strain ubp6, stronger effect = lower value 0.938 | locus YGL227W, strain vid30, stronger effect = lower value 0.918 | locus YHR013C, strain ard1, stronger effect = lower value 0.87 | locus YHR027C, strain rpn1, stronger effect = lower value 0.954 | locus YHR030C, strain SLT2, stronger effect = lower value 0.978 | locus YHR079C, strain IRE1, stronger effect = lower value 0.975 | locus YIL073C, strain SPO22, stronger effect = lower value 0.792 | locus YJL115W, strain asf1, stronger effect = lower value 0.922 | locus YJL154C, strain vps35, stronger effect = lower value 0.935 | locus YJL187C, strain SWE1, stronger effect = lower value 0.929 | locus YJR066W, strain TOR1, stronger effect = lower value 0.891 | locus YLL026W, stronger effect = lower value 0.931 | locus YLR113W, strain HOG1, stronger effect = lower value 1.02 | locus YLR357W, strain rsc2, stronger effect = lower value 0.871 | locus YMR231W, strain pep5, stronger effect = lower value 0.936 | locus YNL183C, strain NPR1, stronger effect = lower value 0.912 | locus YNL209W, strain ssb2, stronger effect = lower value 0.936 | locus YNL248C, strain rpa49, stronger effect = lower value 0.936 | locus YOL012C, strain htz1 0.448 | locus YOR061W, strain CKA2, stronger effect = lower value 0.917 | locus YOR070C, strain gyp1, stronger effect = lower value 0.93 | locus YOR080W, strain dia2, stronger effect = lower value 0.921 | locus YOR106W, strain vam3, stronger effect = lower value 0.881 | locus YOR231W, strain MKK1, stronger effect = lower value 0.955 | locus YOR265W, strain rbl2, stronger effect = lower value 0.93 | locus YPL106C, strain sse1, stronger effect = lower value 0.941 | locus YPL256C, strain CLN2, stronger effect = lower value 0.969
active: locus YAL013W, strain DEP1, stronger effect = lower value 0.734 | locus YAL026C, strain drs2, stronger effect = lower value 0.874 | locus YAL030W, strain snc1, stronger effect = lower value 0.928 | locus YBL061C, strain skt5, stronger effect = lower value 0.892 | locus YBR009C, strain hhf1, stronger effect = lower value 0.851 | locus YBR021W, strain FUR4, stronger effect = lower value 0.74 | locus YBR023C, strain chs3, stronger effect = lower value 0.864 | locus YBR171W, strain sec66, stronger effect = lower value 0.865 | locus YBR229C, strain ROT2, stronger effect = lower value 0.896 | locus YBR279W, strain paf1, stronger effect = lower value 0.921 | locus YCL011C, strain gbp2, stronger effect = lower value 0.849 | locus YCL016C, strain dcc1, stronger effect = lower value 0.859 | locus YCL029C, strain bik1, stronger effect = lower value 0.804 | locus YCL061C, strain MRC1, stronger effect = lower value 0.876 | locus YCL069W, strain vba3, stronger effect = lower value 0.912 | locus YDL035C, strain GPR1, stronger effect = lower value 0.857 | locus YDL074C, strain BRE1, stronger effect = lower value 0.606 | locus YDL101C, strain DUN1, stronger effect = lower value 0.559 | locus YDL185W, strain tfp1, stronger effect = lower value 0.875 | locus YDL192W, strain arf1, stronger effect = lower value 0.67 | locus YDR001C, strain nth1, stronger effect = lower value 0.899 | locus YDR101C, strain arx1, stronger effect = lower value 0.808 | locus YDR137W, strain rgp1, stronger effect = lower value 0.729 | locus YDR150W, strain NUM1, stronger effect = lower value 0.899 | locus YDR162C, strain NBP2, stronger effect = lower value 0.507 | locus YDR318W, strain mcm21, stronger effect = lower value 0.649 | locus YDR334W, strain swr1, stronger effect = lower value 0.892 | locus YDR388W, stronger effect = lower value 0.837 | locus YDR392W, strain spt3, stronger effect = lower value 0.353 | locus YDR502C, strain sam2, stronger effect = lower value 0.736 | locus YER110C, stronger effect = lower value 0.728 | locus YER155C, strain BEM2 (second series), stronger effect = lower value 0.509 | locus YER155C, strain BEM2, stronger effect = lower value 0.575 | locus YER167W, strain BCK2, stronger effect = lower value 0.722 | locus YGL078C, strain dbp3, stronger effect = lower value 0.92 | locus YGL086W, strain mad1, stronger effect = lower value 0.678 | locus YGL167C, strain pmr1, stronger effect = lower value 0.887 | locus YGL173C, strain kem1, stronger effect = lower value 0.885 | locus YGL240W, strain doc1, stronger effect = lower value 0.741 | locus YGL248W, strain PDE1, stronger effect = lower value 0.672 | locus YGL253W, strain hxk2, stronger effect = lower value 0.807 | locus YGR135W, strain pre9, stronger effect = lower value 0.666 | locus YGR252W, strain gcn5, stronger effect = lower value 0.519 | locus YHR079C, strain IRE1 (second series), stronger effect = lower value 0.856 | locus YHR094C, strain hxt1, stronger effect = lower value 0.821 | locus YHR129C, strain ARP1, stronger effect = lower value 0.652 | locus YHR142W, strain chs7, stronger effect = lower value 0.679 | locus YHR200W, strain rpn10, stronger effect = lower value 0.822 | locus YIL066C, strain RNR3, stronger effect = lower value 0.697 | locus YIL125W, strain kgd1, stronger effect = lower value 0.895 | locus YIR030C, strain dcg1, stronger effect = lower value 0.842 | locus YJL092W, strain hpr5, stronger effect = lower value 0.9 | locus YJL095W, strain BCK1 (second series), stronger effect = lower value 0.898 | locus YJL129C, strain trk1, stronger effect = lower value 0.774 | locus YJL134W, strain LCB3, stronger effect = lower value 0.895 | locus YJL164C, strain tpk1, stronger effect = lower value 0.859 | locus YJL166W, strain qcr8, stronger effect = lower value 0.895 | locus YJL168C, strain set2, stronger effect = lower value 0.875 | locus YJL187C, strain SWE1 (second series), stronger effect = lower value 0.739 | locus YJR043C, strain POL32, stronger effect = lower value 0.742 | locus YKL009W, strain mrt4, stronger effect = lower value 0.844 | locus YKL068W, stronger effect = lower value 0.898 | locus YKL085W, strain MDH1 (second series), stronger effect = lower value 0.898 | locus YKL085W, strain MDH1, stronger effect = lower value 0.898 | locus YKL160W, strain elf1, stronger effect = lower value 0.898 | locus YKL190W, strain CNB1, stronger effect = lower value 0.854 | locus YKR001C, strain vps1, stronger effect = lower value 0.599 | locus YKR026C, strain gcn3, stronger effect = lower value 0.905 | locus YKR091W, strain srl3, stronger effect = lower value 0.929 | locus YLL001W, strain dnm1, stronger effect = lower value 0.862 | locus YLL041C, strain sdh2, stronger effect = lower value 0.919 | locus YLR027C, strain aat2, stronger effect = lower value 0.893 | locus YLR039C, strain RIC1, stronger effect = lower value 0.429 | locus YLR058C, strain SHM2, stronger effect = lower value 0.748 | locus YLR102C, strain apc9, stronger effect = lower value 0.843 | locus YLR221C, strain rsa3, stronger effect = lower value 0.821 | locus YLR258W, strain gsy2, stronger effect = lower value 0.908 | locus YLR262C, strain YPT6 (second series), stronger effect = lower value 0.749 | locus YLR262C, strain YPT6, stronger effect = lower value 0.448 | locus YLR268W, strain sec22, stronger effect = lower value 0.695 | locus YLR320W, strain mms22, stronger effect = lower value 0.652 | locus YLR330W, strain CHS5, stronger effect = lower value 0.507 | locus YLR342W, strain FKS1 (second series), stronger effect = lower value 0.416 | locus YLR342W, strain FKS1, stronger effect = lower value 0.86 | locus YLR370C, strain arc18, stronger effect = lower value 0.906 | locus YLR371W, strain rom2, stronger effect = lower value 0.582 | locus YLR384C, strain iki3, stronger effect = lower value 0.9 | locus YLR418C, strain cdc73, stronger effect = lower value 0.28 | locus YML016C, strain PPZ1, stronger effect = lower value 0.875 | locus YML032C, strain rad52, stronger effect = lower value 0.676 | locus YML120C, strain ndi1, stronger effect = lower value 0.875 | locus YML124C, strain tub3, stronger effect = lower value 0.827 | locus YMR058W, strain fet3, stronger effect = lower value 0.886 | locus YMR078C, strain ctf18, stronger effect = lower value 0.781 | locus YMR125W, strain sto1, stronger effect = lower value 0.826 | locus YMR129W, stronger effect = lower value 0.921 | locus YMR205C, strain PFK2, stronger effect = lower value 0.817 | locus YMR223W, strain ubp8, stronger effect = lower value 0.736 | locus YMR307W, strain GAS1, stronger effect = lower value 0.443 | locus YNL067W, strain RPL9B, stronger effect = lower value 0.764 | locus YNL071W, strain lat1, stronger effect = lower value 0.573 | locus YNL153C, strain GIM3, stronger effect = lower value 0.73 | locus YNL233W, strain BNI4, stronger effect = lower value 0.517 | locus YNL250W, strain rad50, stronger effect = lower value 0.884 | locus YNL271C, strain bni1, stronger effect = lower value 0.849 | locus YNL298W, strain CLA4, stronger effect = lower value 0.823 | locus YNL307C, strain MCK1, stronger effect = lower value 0.222 | locus YNL322C, strain KRE1 (second series), stronger effect = lower value 0.904 | locus YNR049C, strain mso1, stronger effect = lower value 0.914 | locus YNR052C, strain pop2, stronger effect = lower value 0.877 | locus YOL006C, strain TOP1, stronger effect = lower value 0.373 | locus YOL147C, strain pex11, stronger effect = lower value 0.551 | locus YOR001W, strain rrp6, stronger effect = lower value 0.89 | locus YOR069W, strain VPS5, stronger effect = lower value 0.783 | locus YOR083W, strain WHI5, stronger effect = lower value 0.86 | locus YOR136W, strain idh2, stronger effect = lower value 0.851 | locus YOR144C, strain elg1, stronger effect = lower value 0.717 | locus YOR184W, strain ser1, stronger effect = lower value 0.459 | locus YOR270C, strain vph1, stronger effect = lower value 0.592 | locus YOR290C, strain snf2, stronger effect = lower value 0.787 | locus YOR316C, strain cot1, stronger effect = lower value 0.86 | locus YPL051W, strain arl3, stronger effect = lower value 0.908 | locus YPL055C, strain LGE1, stronger effect = lower value 0.657 | locus YPL078C, strain atp4, stronger effect = lower value 0.843 | locus YPL240C, strain hsp82, stronger effect = lower value 0.912 | locus YPR119W, strain clb2, stronger effect = lower value 0.837 | locus YPR141C, strain kar3, stronger effect = lower value 0.869 | locus YPR163C, strain tif3, stronger effect = lower value 0.34 | locus YPR167C, strain met16, stronger effect = lower value 0.782 | strain wtn01, stronger effect = lower value 0.708
0.297 (active) and 0.984 (inactive): locus YJL095W, strain BCK1, stronger effect = lower value

Reference: PubChem BioAssay AID1159580 (chemical genetic matrix, 2015)
